Measured values published in the supplement of paper PMC11732987, “Enantioselective OTUD7B fragment discovery through chemoproteomics screening and high-throughput optimisation” (Communications Chemistry, 2025).

How the values were obtained:
Experiment in all cases: log2 ratio of Biotin-Ahx-Ub-VS probe labelling (fragment/DMSO); higher = less target engagement (more negative = stronger competition), active = hit call of the paper (q ≤ 0.05, log2 ratio ≤ -1)
Settings in all cases: compound concentration: 200 uM; treatment time: 3 h
USP34 = USP34 (UniProt Q70CQ2)
USP34, sequence (Q70CQ2 whole entry, the tested form may be a part): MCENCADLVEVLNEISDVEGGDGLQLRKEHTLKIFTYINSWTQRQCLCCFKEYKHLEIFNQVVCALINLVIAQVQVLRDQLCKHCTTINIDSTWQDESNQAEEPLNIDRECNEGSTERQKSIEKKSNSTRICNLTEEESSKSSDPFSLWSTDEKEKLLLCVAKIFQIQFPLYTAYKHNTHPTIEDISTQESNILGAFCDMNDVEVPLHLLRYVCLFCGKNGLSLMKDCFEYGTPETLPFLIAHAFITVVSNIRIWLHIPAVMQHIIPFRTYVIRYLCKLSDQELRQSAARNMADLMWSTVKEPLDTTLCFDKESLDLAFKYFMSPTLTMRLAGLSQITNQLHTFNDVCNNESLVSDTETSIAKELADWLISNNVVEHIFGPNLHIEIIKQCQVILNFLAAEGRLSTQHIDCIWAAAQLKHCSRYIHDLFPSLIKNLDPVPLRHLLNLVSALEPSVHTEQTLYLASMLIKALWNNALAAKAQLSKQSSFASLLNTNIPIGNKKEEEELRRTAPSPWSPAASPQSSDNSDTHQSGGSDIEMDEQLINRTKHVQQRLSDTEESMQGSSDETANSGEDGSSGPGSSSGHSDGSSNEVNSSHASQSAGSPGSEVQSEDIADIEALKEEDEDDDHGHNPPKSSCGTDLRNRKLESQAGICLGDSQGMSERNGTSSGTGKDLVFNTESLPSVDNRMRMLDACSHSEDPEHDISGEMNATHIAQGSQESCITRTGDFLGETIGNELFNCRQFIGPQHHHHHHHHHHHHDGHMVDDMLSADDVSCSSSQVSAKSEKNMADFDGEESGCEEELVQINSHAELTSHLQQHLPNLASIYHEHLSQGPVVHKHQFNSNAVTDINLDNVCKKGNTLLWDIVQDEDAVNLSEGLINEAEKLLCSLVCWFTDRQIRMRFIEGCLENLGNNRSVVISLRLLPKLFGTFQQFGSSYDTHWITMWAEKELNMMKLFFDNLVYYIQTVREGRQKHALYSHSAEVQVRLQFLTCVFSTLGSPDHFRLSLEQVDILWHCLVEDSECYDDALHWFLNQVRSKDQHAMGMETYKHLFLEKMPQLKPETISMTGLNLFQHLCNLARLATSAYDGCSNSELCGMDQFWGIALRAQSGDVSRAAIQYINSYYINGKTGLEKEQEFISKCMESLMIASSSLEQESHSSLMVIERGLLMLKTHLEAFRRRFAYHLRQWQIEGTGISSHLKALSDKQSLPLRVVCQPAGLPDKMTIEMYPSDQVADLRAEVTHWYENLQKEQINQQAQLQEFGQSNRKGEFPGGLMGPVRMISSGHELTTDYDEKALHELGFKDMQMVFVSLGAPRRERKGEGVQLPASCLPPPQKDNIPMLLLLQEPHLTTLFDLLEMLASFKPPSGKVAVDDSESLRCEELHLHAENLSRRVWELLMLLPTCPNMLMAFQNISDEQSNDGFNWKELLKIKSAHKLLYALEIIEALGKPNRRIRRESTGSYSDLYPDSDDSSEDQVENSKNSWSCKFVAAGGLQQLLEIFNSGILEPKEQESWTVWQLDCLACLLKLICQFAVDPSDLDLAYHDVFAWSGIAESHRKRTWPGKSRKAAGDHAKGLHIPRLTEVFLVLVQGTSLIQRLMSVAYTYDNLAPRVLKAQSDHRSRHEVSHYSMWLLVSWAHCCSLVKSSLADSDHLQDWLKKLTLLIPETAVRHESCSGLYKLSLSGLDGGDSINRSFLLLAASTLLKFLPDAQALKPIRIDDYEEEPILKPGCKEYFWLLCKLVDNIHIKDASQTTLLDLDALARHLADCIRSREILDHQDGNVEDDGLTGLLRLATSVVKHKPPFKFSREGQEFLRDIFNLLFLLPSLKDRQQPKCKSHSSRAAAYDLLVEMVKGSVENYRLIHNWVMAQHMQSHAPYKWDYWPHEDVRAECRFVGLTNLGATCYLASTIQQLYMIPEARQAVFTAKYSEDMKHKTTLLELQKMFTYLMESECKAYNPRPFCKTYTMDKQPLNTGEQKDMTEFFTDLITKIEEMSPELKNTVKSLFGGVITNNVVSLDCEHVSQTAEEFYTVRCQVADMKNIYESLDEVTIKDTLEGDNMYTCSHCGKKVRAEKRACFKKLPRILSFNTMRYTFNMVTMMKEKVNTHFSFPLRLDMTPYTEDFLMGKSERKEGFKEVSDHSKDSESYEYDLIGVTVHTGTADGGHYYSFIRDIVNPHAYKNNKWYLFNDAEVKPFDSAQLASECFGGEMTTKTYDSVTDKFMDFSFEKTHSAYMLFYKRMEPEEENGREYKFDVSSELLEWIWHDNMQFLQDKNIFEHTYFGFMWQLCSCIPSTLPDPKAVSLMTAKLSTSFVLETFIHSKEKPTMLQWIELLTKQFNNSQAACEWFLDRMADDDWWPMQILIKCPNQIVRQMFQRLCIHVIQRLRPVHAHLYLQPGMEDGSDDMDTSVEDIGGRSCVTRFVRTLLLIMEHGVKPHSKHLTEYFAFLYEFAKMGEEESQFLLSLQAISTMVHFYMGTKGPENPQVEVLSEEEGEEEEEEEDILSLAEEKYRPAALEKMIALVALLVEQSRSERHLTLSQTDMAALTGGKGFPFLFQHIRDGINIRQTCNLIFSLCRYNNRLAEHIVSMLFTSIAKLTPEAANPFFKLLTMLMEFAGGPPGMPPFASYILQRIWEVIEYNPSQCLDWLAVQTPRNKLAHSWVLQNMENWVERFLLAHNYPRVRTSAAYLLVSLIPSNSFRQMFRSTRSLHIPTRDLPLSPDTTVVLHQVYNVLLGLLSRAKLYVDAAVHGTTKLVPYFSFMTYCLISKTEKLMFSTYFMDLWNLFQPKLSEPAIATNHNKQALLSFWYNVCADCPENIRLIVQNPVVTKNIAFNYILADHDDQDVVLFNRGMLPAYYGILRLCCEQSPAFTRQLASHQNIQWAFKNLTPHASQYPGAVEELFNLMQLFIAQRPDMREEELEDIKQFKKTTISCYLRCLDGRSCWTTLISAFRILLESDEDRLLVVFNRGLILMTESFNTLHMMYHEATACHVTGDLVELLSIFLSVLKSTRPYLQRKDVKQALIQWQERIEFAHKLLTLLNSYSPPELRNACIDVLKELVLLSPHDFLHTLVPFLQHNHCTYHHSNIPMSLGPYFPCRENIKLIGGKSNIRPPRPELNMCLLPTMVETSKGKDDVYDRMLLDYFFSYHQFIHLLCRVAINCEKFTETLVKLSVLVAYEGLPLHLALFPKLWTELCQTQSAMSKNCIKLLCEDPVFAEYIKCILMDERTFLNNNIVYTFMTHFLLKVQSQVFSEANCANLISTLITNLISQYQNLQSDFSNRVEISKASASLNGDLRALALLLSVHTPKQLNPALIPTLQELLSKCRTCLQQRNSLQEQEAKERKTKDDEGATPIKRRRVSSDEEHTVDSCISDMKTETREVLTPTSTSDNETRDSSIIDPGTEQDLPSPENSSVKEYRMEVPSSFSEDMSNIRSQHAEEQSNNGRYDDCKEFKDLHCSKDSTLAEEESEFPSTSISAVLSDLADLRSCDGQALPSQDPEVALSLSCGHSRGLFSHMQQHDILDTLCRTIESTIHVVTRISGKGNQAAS
Outline: (§1)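 Average log2 ratios of fragment over vehicle were obtained by unpaired t-test from global-median-normalised Spectronaut label-free quantities. Proteins with ≥2 unique peptides were included. HEK293T lysate (495 µg per sample) was treated in triplicate with fragment at 200 µM or vehicle for 3 h, then with Biotin-Ahx-Ub-VS at 0.5 µM final for 1 h, and labelled DUBs were NeutrAvidin-enriched and run by diaPASEF LC-MS/MS.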

USP36 = molecular target: T1, USP36 (UniProt Q9P275)
T1 sequence (whole entry): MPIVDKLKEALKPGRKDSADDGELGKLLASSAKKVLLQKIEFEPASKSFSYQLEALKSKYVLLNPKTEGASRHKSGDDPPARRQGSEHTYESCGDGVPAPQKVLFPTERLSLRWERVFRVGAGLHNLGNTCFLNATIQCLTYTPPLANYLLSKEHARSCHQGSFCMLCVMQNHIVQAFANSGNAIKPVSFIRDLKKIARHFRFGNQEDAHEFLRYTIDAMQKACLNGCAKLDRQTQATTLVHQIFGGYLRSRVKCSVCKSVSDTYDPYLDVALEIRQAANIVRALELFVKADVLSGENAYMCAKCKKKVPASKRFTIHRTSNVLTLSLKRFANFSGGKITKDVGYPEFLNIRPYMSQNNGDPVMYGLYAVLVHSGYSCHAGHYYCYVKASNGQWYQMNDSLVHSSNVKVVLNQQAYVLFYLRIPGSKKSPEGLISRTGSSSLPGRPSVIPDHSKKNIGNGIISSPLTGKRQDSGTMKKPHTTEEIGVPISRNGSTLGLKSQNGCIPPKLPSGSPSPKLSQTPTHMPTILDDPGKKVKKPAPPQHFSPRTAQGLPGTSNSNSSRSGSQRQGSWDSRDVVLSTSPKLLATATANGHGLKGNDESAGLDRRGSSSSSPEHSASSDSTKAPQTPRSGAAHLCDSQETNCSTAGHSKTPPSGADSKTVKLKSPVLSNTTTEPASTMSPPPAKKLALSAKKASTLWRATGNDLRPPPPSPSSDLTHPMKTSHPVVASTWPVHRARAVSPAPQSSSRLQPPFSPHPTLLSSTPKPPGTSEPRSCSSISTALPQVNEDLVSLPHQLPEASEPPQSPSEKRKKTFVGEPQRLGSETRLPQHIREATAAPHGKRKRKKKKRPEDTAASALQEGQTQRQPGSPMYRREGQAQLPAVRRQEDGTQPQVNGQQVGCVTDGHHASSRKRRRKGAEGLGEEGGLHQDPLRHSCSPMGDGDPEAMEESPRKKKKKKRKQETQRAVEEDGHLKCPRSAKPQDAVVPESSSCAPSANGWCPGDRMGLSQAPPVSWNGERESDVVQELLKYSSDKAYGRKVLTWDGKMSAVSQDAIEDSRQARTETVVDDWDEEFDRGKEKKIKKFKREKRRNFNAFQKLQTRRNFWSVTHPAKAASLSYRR
Outline: as §1

USP38 = molecular target: T2, USP38 (UniProt Q8NB14)
T2 sequence (whole entry): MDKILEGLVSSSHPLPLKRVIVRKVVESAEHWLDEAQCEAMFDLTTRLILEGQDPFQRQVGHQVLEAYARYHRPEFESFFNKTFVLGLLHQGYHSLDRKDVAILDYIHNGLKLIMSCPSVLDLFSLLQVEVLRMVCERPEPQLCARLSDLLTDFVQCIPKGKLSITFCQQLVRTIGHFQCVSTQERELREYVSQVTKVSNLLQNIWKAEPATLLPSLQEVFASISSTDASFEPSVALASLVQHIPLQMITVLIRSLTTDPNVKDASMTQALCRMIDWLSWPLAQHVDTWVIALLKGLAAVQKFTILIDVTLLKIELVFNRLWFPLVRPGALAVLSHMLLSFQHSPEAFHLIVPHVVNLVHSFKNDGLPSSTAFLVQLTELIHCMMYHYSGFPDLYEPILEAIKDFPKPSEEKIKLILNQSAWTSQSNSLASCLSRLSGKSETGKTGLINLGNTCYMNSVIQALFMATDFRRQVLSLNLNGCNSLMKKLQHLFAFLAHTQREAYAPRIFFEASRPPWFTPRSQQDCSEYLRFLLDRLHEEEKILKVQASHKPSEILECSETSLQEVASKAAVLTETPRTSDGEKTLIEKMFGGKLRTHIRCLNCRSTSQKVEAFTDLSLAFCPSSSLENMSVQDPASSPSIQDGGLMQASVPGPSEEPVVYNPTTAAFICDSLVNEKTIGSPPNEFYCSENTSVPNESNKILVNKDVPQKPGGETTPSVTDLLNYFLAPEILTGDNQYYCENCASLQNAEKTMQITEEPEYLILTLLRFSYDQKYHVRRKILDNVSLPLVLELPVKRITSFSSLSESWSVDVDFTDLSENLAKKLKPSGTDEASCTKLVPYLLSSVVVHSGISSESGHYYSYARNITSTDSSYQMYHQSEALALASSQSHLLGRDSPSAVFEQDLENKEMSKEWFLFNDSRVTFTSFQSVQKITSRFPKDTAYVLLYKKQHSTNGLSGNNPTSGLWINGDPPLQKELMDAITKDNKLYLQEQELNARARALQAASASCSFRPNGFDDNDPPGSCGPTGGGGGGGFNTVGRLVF
Outline: as §1

USP39 = molecular target: T3, USP39 (UniProt Q53GS9)
T3 sequence (whole entry): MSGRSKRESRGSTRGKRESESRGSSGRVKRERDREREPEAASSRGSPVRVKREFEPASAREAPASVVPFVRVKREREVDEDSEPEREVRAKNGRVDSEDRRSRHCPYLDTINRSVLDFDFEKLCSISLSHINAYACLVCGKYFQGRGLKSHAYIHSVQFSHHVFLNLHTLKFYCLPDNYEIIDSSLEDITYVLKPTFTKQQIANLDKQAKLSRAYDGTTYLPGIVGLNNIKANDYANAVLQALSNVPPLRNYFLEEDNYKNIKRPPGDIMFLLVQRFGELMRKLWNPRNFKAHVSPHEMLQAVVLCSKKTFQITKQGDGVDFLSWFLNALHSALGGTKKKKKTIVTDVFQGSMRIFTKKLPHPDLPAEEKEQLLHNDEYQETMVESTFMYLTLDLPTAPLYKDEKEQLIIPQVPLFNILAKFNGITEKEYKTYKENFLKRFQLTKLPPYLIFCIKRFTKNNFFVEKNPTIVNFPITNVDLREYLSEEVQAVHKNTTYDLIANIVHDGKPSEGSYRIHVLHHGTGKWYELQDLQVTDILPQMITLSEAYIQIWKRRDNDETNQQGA
Outline: as §1

USP4 = molecular target: T4, USP4 (UniProt Q13107)
T4 sequence (whole entry): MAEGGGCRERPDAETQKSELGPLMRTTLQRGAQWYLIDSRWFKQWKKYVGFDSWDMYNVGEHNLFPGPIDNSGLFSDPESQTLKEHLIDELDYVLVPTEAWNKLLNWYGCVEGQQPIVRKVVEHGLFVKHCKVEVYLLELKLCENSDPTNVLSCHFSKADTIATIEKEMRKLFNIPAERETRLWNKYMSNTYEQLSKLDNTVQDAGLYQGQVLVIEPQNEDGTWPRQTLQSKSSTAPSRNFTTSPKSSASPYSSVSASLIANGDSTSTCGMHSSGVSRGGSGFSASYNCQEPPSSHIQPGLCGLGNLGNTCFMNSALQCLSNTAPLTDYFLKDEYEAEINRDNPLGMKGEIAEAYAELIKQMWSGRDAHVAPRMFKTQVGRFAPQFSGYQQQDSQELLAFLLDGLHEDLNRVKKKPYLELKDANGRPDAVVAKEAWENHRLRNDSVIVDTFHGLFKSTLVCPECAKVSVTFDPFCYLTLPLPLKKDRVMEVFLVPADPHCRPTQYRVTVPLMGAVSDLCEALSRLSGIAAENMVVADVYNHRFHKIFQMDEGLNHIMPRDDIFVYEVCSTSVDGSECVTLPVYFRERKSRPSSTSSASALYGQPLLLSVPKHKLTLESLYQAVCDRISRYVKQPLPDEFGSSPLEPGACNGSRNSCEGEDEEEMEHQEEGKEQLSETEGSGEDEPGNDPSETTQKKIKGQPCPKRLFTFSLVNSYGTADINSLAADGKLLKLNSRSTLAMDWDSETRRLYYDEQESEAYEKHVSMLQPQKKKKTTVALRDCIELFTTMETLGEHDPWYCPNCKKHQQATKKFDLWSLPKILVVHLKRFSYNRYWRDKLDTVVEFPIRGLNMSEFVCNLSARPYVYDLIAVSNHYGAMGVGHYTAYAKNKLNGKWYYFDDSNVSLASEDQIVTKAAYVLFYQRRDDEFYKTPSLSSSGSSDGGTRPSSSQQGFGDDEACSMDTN
Outline: as §1

Measured: log2 ratio of Biotin-Ahx-Ub-VS probe labelling

Cl.O=C(CCl)N1CCCC(c2ncc[nH]2)C1 (stereo not given)
inactive: USP34 0.00166 | USP36 0.0764 | USP38 -0.0133 | USP39 0.00979 | USP4 0.124
